# Data taken from the supplement of paper PMC10037445.
# Over roughly 2,900 compounds, “IRF Lucia reporter activity, fold change vs agonist alone” has its median near 0.9; the highest 2% begin near 2.8. The list comes from a sample in which the highest values are over-represented; it also holds similar structures and randomly drawn compounds.
# Tests used:
# RAW-Dual [1] = assay: IRF Lucia reporter activity, fold change vs agonist alone; higher = enhanced IRF activity; conditions: library stock concentration (final ~1000-fold dilution): 10 mM, agonist: MPLA (TLR4) […]
# How it was run: (§1)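 RAW-Dual macrophages were seeded in DMEM at 50,000 cells/well in 384-well plates, given 50 nL of library stock by pin tool, and given a PRR agonist 1 h later. Plates were held at 37 °C, 5% CO2 for 20 hours, after which supernatant was read for IRF by QuantiLuc luminescence and for NF-κB by QuantiBlue absorbance at 620 nm. Reporter activity is expressed as fold change over wells that received agonist alone. A well was called cytotoxic when IncuCyte confluency fell below 70% of agonist controls in both mask sets.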
# RAW-Dual [2] = assay: IRF Lucia reporter activity, fold change vs agonist alone; cytotoxicity flag (confluency mask): not cytotoxic; higher = enhanced IRF activity
# How it was run: as §1
# RAW-Dual [3] = assay: IRF Lucia reporter activity, fold change vs agonist alone; cytotoxicity flag (confluency mask): cytotoxic (confluency <70% of control); higher = enhanced IRF activity
# How it was run: as §1
# [4] = cytotoxicity flag (confluency mask): not cytotoxic
# [5] = agonist: 3'3'-cGAMP (STING) 10 ug/mL
structure (smiles),measurement,setting,value
CNCc1ccc(C)c(NC(=O)c2ccc(Nc3nc(-c4ccccc4)c4ccccc4n3)cc2)c1,IRF Lucia reporter activity,RAW-Dual [1]; [4],1.01
CC(=O)Nc1ccc(C(=O)Nc2ccccc2N)cc1 (library stock concentration (final ~1000-fold dilution): 10 mM),IRF Lucia reporter activity,RAW-Dual [2]; [5],0.557
same,IRF Lucia reporter activity,RAW-Dual [2]; agonist: LPS (TLR4) 0.1 ug/mL,0.424
Cc1cc(Nc2ccc(NC(=O)c3ccc(Nc4ccnc5ccccc45)cc3)cc2)nc(N)n1 (library stock concentration (final ~1000-fold dilution): 10 mM),IRF Lucia reporter activity,RAW-Dual [2]; [5],1.65
same,IRF Lucia reporter activity,RAW-Dual [2]; agonist: LPS (TLR4) 0.1 ug/mL,2.84
CNCc1ccc(C)c(NC(=O)c2ccc(Nc3nc(-c4ccccc4)c4ccccc4n3)cc2)c1 (library stock concentration (final ~1000-fold dilution): 10 mM),IRF Lucia reporter activity,RAW-Dual [2]; [5],0.995
same,IRF Lucia reporter activity,RAW-Dual [2]; agonist: LPS (TLR4) 0.1 ug/mL,1.04
CC(=O)Nc1ccc(C(=O)Nc2ccccc2N)cc1,IRF Lucia reporter activity,RAW-Dual [1]; [4],0.418
Cc1cc(Nc2ccc(NC(=O)c3ccc(Nc4ccnc5ccccc45)cc3)cc2)nc(N)n1,IRF Lucia reporter activity,RAW-Dual [1]; [4],3.15
CCN(CC)CCCC(C)Nc1c2ccc(Cl)cc2nc2ccc(OC)cc12.Cl.Cl (stereo not drawn),IRF Lucia reporter activity,RAW-Dual [1]; cytotoxicity flag (confluency mask): cytotoxic (confluency <70% of control),0.84
CCN(CC)CCCC(C)Nc1c2ccc(Cl)cc2nc2ccc(OC)cc12.Cl.Cl (stereo not drawn) (library stock concentration (final ~1000-fold dilution): 10 mM),IRF Lucia reporter activity,RAW-Dual [3]; [5],0.643
same,IRF Lucia reporter activity,RAW-Dual [3]; agonist: LPS (TLR4) 0.1 ug/mL,0.0599
C/C(O)=C(\C#N)C(=O)Nc1ccc(C(F)(F)F)cc1 (library stock concentration (final ~1000-fold dilution): 10 mM),IRF Lucia reporter activity,RAW-Dual [2]; [5],1.69
same,IRF Lucia reporter activity,RAW-Dual [2]; agonist: LPS (TLR4) 0.1 ug/mL,3.04
C/C(O)=C(\C#N)C(=O)Nc1ccc(C(F)(F)F)cc1,IRF Lucia reporter activity,RAW-Dual [1]; [4],1.97
CC(=O)Oc1cc(C(F)(F)F)ccc1C(=O)O,IRF Lucia reporter activity,RAW-Dual [1]; [4],1.04
Cc1oncc1C(=O)Nc1ccc(C(F)(F)F)cc1,IRF Lucia reporter activity,RAW-Dual [1]; [4],1.62
CC(=O)Oc1cc(C(F)(F)F)ccc1C(=O)O (library stock concentration (final ~1000-fold dilution): 10 mM),IRF Lucia reporter activity,RAW-Dual [2]; [5],1.03
same,IRF Lucia reporter activity,RAW-Dual [2]; agonist: LPS (TLR4) 0.1 ug/mL,0.337
Cc1oncc1C(=O)Nc1ccc(C(F)(F)F)cc1 (library stock concentration (final ~1000-fold dilution): 10 mM),IRF Lucia reporter activity,RAW-Dual [2]; [5],1.08
same,IRF Lucia reporter activity,RAW-Dual [2]; agonist: LPS (TLR4) 0.1 ug/mL,1.39
CC1CCC2C(C)C(OC(=O)CCC(=O)O)OC3OC4(C)CCC1C32OO4 (stereo not drawn),IRF Lucia reporter activity,RAW-Dual [1]; [4],0.737
CC1CCC2C(C)C(OC(=O)CCC(=O)O)OC3OC4(C)CCC1C32OO4 (stereo not drawn) (library stock concentration (final ~1000-fold dilution): 10 mM),IRF Lucia reporter activity,RAW-Dual [2]; [5],0.638
same,IRF Lucia reporter activity,RAW-Dual [2]; agonist: LPS (TLR4) 0.1 ug/mL,0.706
COc1ccc(CCc2nc3cc(-c4c(C)noc4C)ccc3n2CC(C)N2CCOCC2)cc1Cl (stereo not drawn) (library stock concentration (final ~1000-fold dilution): 10 mM),IRF Lucia reporter activity,RAW-Dual [2]; [5],0.452
same,IRF Lucia reporter activity,RAW-Dual [2]; agonist: LPS (TLR4) 0.1 ug/mL,0.421
COc1ccc(CCc2nc3cc(-c4c(C)noc4C)ccc3n2CC(C)N2CCOCC2)cc1Cl (stereo not drawn),IRF Lucia reporter activity,RAW-Dual [1]; [4],0.203
COC1=CC(c2cc3ccccc3[nH]2)=N/C1=C\c1[nH]c(C)cc1C.CS(=O)(=O)O (library stock concentration (final ~1000-fold dilution): 10 mM),IRF Lucia reporter activity,RAW-Dual [2]; [5],0.38
same,IRF Lucia reporter activity,RAW-Dual [2]; agonist: LPS (TLR4) 0.1 ug/mL,3.87
COC1=CC(c2cc3ccccc3[nH]2)=N/C1=C\c1[nH]c(C)cc1C.CS(=O)(=O)O,IRF Lucia reporter activity,RAW-Dual [1]; [4],5.45
Cc1cc(C)c(/C=C2\C(=O)Nc3ccccc32)[nH]1 (library stock concentration (final ~1000-fold dilution): 10 mM),IRF Lucia reporter activity,RAW-Dual [2]; [5],0.77
same,IRF Lucia reporter activity,RAW-Dual [2]; agonist: LPS (TLR4) 0.1 ug/mL,0.578
Cc1cc(C)c(/C=C2\C(=O)Nc3ccccc32)[nH]1,IRF Lucia reporter activity,RAW-Dual [1]; [4],0.781
O=C(c1cc(-c2cc3c(cc2C(=O)N2Cc4ccccc4CC2CN2CCOCC2)OCO3)n2c1CCCC2)N(c1ccccc1)c1ccc(O)cc1 (stereo not drawn) (library stock concentration (final ~1000-fold dilution): 10 mM),IRF Lucia reporter activity,RAW-Dual [2]; [5],0.268
same,IRF Lucia reporter activity,RAW-Dual [2]; agonist: LPS (TLR4) 0.1 ug/mL,0.935
Oc1cc(O)c2c(c1)OC(c1ccc(O)c(O)c1)C(O)[C@H]2c1c(O)cc(O)c2c1OC(c1ccc(O)c(O)c1)C(O)C2 (stereo partly drawn) (library stock concentration (final ~1000-fold dilution): 10 mM),IRF Lucia reporter activity,RAW-Dual [2]; [5],0.867
same,IRF Lucia reporter activity,RAW-Dual [2]; agonist: LPS (TLR4) 0.1 ug/mL,1.27
CC(C)N1CCN(Cc2cnc(-c3cc(-c4cccc5[nH]ccc45)cc4[nH]ncc34)o2)CC1 (library stock concentration (final ~1000-fold dilution): 10 mM),IRF Lucia reporter activity,RAW-Dual [2]; [5],0.609
same,IRF Lucia reporter activity,RAW-Dual [2]; agonist: LPS (TLR4) 0.1 ug/mL,1.42
COc1ncc(-c2cc(-c3ncc(CN4CC(C)OC(C)C4)o3)c3cn[nH]c3c2)cc1NS(C)(=O)=O (stereo not drawn) (library stock concentration (final ~1000-fold dilution): 10 mM),IRF Lucia reporter activity,RAW-Dual [3]; [5],0.865
same,IRF Lucia reporter activity,RAW-Dual [3]; agonist: LPS (TLR4) 0.1 ug/mL,4.5
CN1CCN(C(=O)c2ccc(-c3ccc4c(C=O)c(O)ccc4c3)s2)CC1 (library stock concentration (final ~1000-fold dilution): 10 mM),IRF Lucia reporter activity,RAW-Dual [2]; [5],0.228
same,IRF Lucia reporter activity,RAW-Dual [2]; agonist: LPS (TLR4) 0.1 ug/mL,0.45
